About 300 (9.4%) of roughly 3,200 compounds showed activity. What follows is part of a selection rich in actives, with near analogues and random picks from the rest.
System: A673/TR/shEF
Experiment: cell viability (LOESS-normalised, relative to median of negative controls) (log2 ratio); higher = more viable cells (less compound effect), active = hit call of the paper (over 3 MAD below the median)
Conditions: treatment time: 72 h
Outline: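 A673/TR/shEF Ewing sarcoma cells (1,500 per well, 384-well plates) were grown with or without doxycycline to induce EWS-FLI1 shRNA knockdown, starting 24 h before compounds. Library compounds at two or more concentrations, with DMSO controls, were added for three days. Cell viability was read by CellTiter-Glo luminescence on an Envision reader, then LOESS-corrected per plate, divided by the median of negative controls and log2-transformed. Hits were wells at least three median absolute deviations from the median of all screened wells.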

[1] = 0.103 µM, library screen: screen3, EWS-FLI1 expression: high (no doxycycline)
[2] = 0.103 µM, library screen: screen3, EWS-FLI1 expression: low (doxycycline-induced shRNA knockdown)
[3] = 0.308 µM, library screen: screen3, EWS-FLI1 expression: high (no doxycycline)
[4] = 0.308 µM, library screen: screen3, EWS-FLI1 expression: low (doxycycline-induced shRNA knockdown)
[5] = 0.926 µM, library screen: screen3, EWS-FLI1 expression: high (no doxycycline)
[6] = 0.926 µM, library screen: screen3, EWS-FLI1 expression: low (doxycycline-induced shRNA knockdown)
[7] = 2.8 µM, library screen: screen3, EWS-FLI1 expression: high (no doxycycline)
[8] = 2.8 µM, library screen: screen3, EWS-FLI1 expression: low (doxycycline-induced shRNA knockdown)
[9] = 8.3 µM, library screen: screen3, EWS-FLI1 expression: high (no doxycycline)
[10] = 8.3 µM, library screen: screen3, EWS-FLI1 expression: low (doxycycline-induced shRNA knockdown)
[11] = 25 µM, library screen: screen3, EWS-FLI1 expression: high (no doxycycline)
[12] = 25 µM, library screen: screen3, EWS-FLI1 expression: low (doxycycline-induced shRNA knockdown)
[13] = 0.25 µM, library screen: screen1, EWS-FLI1 expression: high (no doxycycline)
[14] = 0.25 µM, library screen: screen1, EWS-FLI1 expression: low (doxycycline-induced shRNA knockdown)
[15] = 2.5 µM, library screen: screen1, EWS-FLI1 expression: high (no doxycycline)
[16] = 2.5 µM, library screen: screen1, EWS-FLI1 expression: low (doxycycline-induced shRNA knockdown)
[17] = 0.025 µM, library screen: screen1, EWS-FLI1 expression: high (no doxycycline)
[18] = 0.025 µM, library screen: screen1, EWS-FLI1 expression: low (doxycycline-induced shRNA knockdown)
[19] = 0.25 µM, library screen: screen2, EWS-FLI1 expression: high (no doxycycline)
[20] = 0.25 µM, library screen: screen2, EWS-FLI1 expression: low (doxycycline-induced shRNA knockdown)
[21] = 2.5 µM, library screen: screen2, EWS-FLI1 expression: high (no doxycycline)
[22] = 2.5 µM, library screen: screen2, EWS-FLI1 expression: low (doxycycline-induced shRNA knockdown)
[23] = 25 µM, library screen: screen1, EWS-FLI1 expression: high (no doxycycline)
[24] = 25 µM, library screen: screen1, EWS-FLI1 expression: low (doxycycline-induced shRNA knockdown)

Measured: cell viability (log2)

CN1CC[C@H](c2c(O)cc(O)c3c(=O)cc(-c4ccccc4Cl)oc23)[C@H](O)C1
inactive: [2] -0.0654
active: [1] -0.182 | [3] -0.451 | [4] -0.231 | [5] -1.4 | [6] -1.66 | [7] -3.54 | [8] -2.88 | [9] -4.29 | [10] -4.28 | [11] -4.33 | [12] -4.3

CC(=O)OC1CC[C@@]2(C)C(CC[C@]3(C)C2CCC2C4CC(C)(C)CCC4(C(=O)O)CC[C@]23C)C1(C)C (stereo partly drawn)
inactive: [13] 0.0992 | [14] 0.055 | [15] 0.145 | [16] 0.119

CC(=O)Oc1cc(OC(C)=O)c2c(c1)OC(c1ccc(OC(C)=O)c(OC(C)=O)c1)C(OC(C)=O)C2 (stereo not drawn)
inactive: [13] 0.1 | [14] 0.0336 | [15] 0.18 | [16] 0.104

CC(C)(O)[C@@H]1Cc2cc3ccc(=O)oc3cc2O1
inactive: [13] 0.0301 | [14] -0.0352 | [15] 0.107 | [16] 0.0444

COc1ccccc1-c1cc(=O)c2cccc(OC)c2o1
inactive: [13] 0.00414 | [14] -0.0253 | [15] 0.211 | [16] 0.0664

COc1ccccc1-c1cc(=O)c2c(OC)cccc2o1
inactive: [13] 0.121 | [14] -0.0186 | [15] 0.129 | [16] 0.0665

COc1cccc(-c2cc(=O)c3ccccc3o2)c1N
0.278: [13]
active: [15] -0.37
inactive: [17] 0.268 | [18] -0.0228 | [14] -0.0268 | [19] 0.18 | [20] 0.11 | [16] 0.0789 | [21] 0.195 | [22] 0.139 | [23] -0.0514 | [24] 0.0727

Cc1cc(OC(=O)c2c(C)cc(OC(=O)c3c(C)cc(O)cc3O)cc2O)cc(O)c1C(=O)O
inactive: [13] 0.154 | [14] 0.153 | [15] 0.0106 | [16] 0.113

CC[n+]1c(-c2ccccc2)c2cc(N)ccc2c2ccc(N)cc21
active: [15] -1.89
inactive: [13] 0.0617 | [14] 0.0391 | [16] -0.0126

NCCNC(=O)Cc1ccc(NC(=O)Cc2ccc(Nc3ncnc4c3ncn4C3OC(CO)C(O)C3O)cc2)cc1 (stereo not drawn)
inactive: [19] 0.211 | [20] 0.142 | [21] 0.0909 | [22] 0.0423

O=C1/C(=C\c2ccccc2F)SC(=S)N1CN1CCOCC1
inactive: [13] 0.128 | [14] 0.0809 | [15] 0.107 | [16] -0.00103

NCCCC(=O)O
inactive: [13] 0.0628 | [14] 0.0888 | [19] 0.148 | [20] 0.12 | [15] 0.21 | [16] 0.0413 | [21] 0.0279 | [22] 0.142

O=C(O)CCCCCCCC(=O)O
inactive: [13] 0.000753 | [14] 0.0938 | [20] 0.0952 | [15] 0.149 | [16] 0.152 | [21] 0.0755 | [22] 0.0904
active: [19] -0.13

NCCCCC(=O)O
active: [19] -0.118
inactive: [13] 0.172 | [14] 0.0951 | [20] 0.128 | [15] 0.237 | [16] 0.0298 | [21] 0.0908 | [22] 0.116

NCCCCCC(=O)O
inactive: [1] 0.214 | [2] 0.078 | [13] 0.0812 | [14] 0.00994 | [19] -0.00366 | [20] 0.09 | [3] 0.0847 | [4] 0.0858 | [5] 0.107 | [6] 0.0768 | [15] 0.144 | [16] 0.111 | [21] 0.0922 | [22] 0.111 | [7] 0.141 | [8] 0.0677 | [9] 0.085 | [10] 0.128 | [11] 0.0538 | [12] 0.145

CCCCCCCC/C=C\CCCCCCCC(=O)O
inactive: [19] 0.0706 | [20] 0.117 | [21] 0.0994 | [22] 0.08

CC(=O)NCCCCCC(=O)O
inactive: [13] 0.0566 | [14] 0.106 | [15] 0.0136 | [16] 0.0704

COC(=O)[C@@H]1OC(=O)C2OC23[C@@]1(C)CCC1[C@]2(C)C(C[C@@H](O)[C@]13C)C(C)(C)[C@H](OC(C)=O)C[C@@H]2OC(C)=O (stereo partly drawn)
inactive: [13] 0.0653 | [14] 0.123 | [15] 0.0967 | [16] 0.0969

COCCN1C(=O)C(=Cc2c(Cl)cccc2Cl)SC1=S
inactive: [13] 0.153 | [14] 0.208 | [15] 0.122 | [16] 0.19

COc1c(C=O)c(O)cc2c1C(=O)c1ccccc1C2=O
inactive: [17] 0.0865 | [18] 0.0031 | [13] 0.118 | [14] -0.13 | [15] 0.0699 | [16] -0.209 | [23] 0.0121 | [24] -0.781

COc1cc(C)c2c(=O)c3c(O)cc(O)cc3oc2c1
inactive: [13] -0.0797 | [14] 0.0363 | [15] 0.0175 | [16] 0.108

CC(C)c1c(O)ccc2c1CCC1[C@@](C)(C=O)CCC[C@]21C (stereo partly drawn)
inactive: [13] 0.0641 | [14] 0.0754 | [15] 0.163 | [16] 0.289

CC1=C(C(=O)Nc2ccccc2Cl)C(c2ccc(O)cc2)NC(=S)N1 (stereo not drawn)
inactive: [13] 0.145 | [14] -0.0151 | [15] 0.191 | [16] -0.0985

CCN(CC)c1ccc(C2C(C(=O)OC)=C(C)NC(C)=C2C(=O)OC)cc1
inactive: [13] 0.121 | [14] 0.087 | [15] 0.202 | [16] 0.078

CC[C@H](CC[C@@H](C)[C@H]1CC[C@H]2[C@@H]3CC=C4C[C@@H](OC(C)=O)CC[C@]4(C)[C@H]3CC[C@]12C)C(C)C
inactive: [13] 0.121 | [14] 0.139 | [15] 0.109 | [16] 0.182

CCCCCCCCCCCCC(=O)N1CCCCC1CNC(=O)C(N)CCCCN (stereo not drawn)
inactive: [19] 0.125 | [20] 0.1 | [21] 0.117 | [22] 0.072

COc1ccc(CN2CCN(Cc3ccc(C)cc3)CC2)c(OC)c1OC
inactive: [13] 0.0669 | [14] 0.0696 | [15] 0.138 | [16] 0.00566

C=CCc1ccc(OC(=O)c2ccccc2)c(OC)c1
inactive: [13] 0.102 | [14] -0.0537 | [15] 0.111 | [16] 0.0334

C=CCc1ccc(O)c(OC)c1
inactive: [13] 0.0882 | [14] 0.124 | [15] 0.127 | [16] 0.12

N/C(=N\S(=O)(=O)Cc1ccccc1)Nc1nc2ccccc2o1
inactive: [13] 0.0883 | [14] 0.00923 | [15] 0.149 | [16] 0.031

COc1ccc2c(c1)CCC1=CC(=O)CCC12C (stereo not drawn)
inactive: [13] 0.119 | [14] 0.144 | [15] 0.0987 | [16] 0.126

OC[C@@H](O)[C@@H](O[C@@H]1O[C@H](CO)[C@@H](O)[C@H](O)[C@H]1O)[C@H](O)[C@@H](O)CO
inactive: [13] 0.117 | [14] 0.055 | [15] 0.143 | [16] 0.0198

NC(N)=NCCN1CCCCCCC1
inactive: [13] 0.086 | [14] 0.0896 | [15] 0.182 | [16] 0.105

[O-]n1ccccc1=S.[O-]n1ccccc1=S.[Zn+2]
inactive: [13] 0.17 | [14] 0.0708 | [16] 0.0604
active: [15] -0.205

O=C([O-])[O-].[Ca+2]
inactive: [19] 0.129 | [20] 0.105 | [21] 0.151 | [22] 0.0778

COc1ccc(CN2CCN(Cc3ccc(OC)c(OC)c3OC)CC2)cc1OC
inactive: [13] 0.061 | [14] 0.00924 | [15] 0.123 | [16] 0.0982

CC(C)N1C(=O)C(=C2C(=O)N(C)c3ccccc32)SC1=S
inactive: [13] 0.0638 | [14] 0.00946 | [15] 0.0618 | [16] 0.138

C[C@H]1C(=O)CC[C@@H]2[C@]1(C)CC[C@H]1[C@@]2(C)CC[C@@]2(C)[C@@H]3CC(C)(C)CC[C@]3(C)CC[C@]12C
inactive: [13] 0.031 | [14] 0.0462 | [15] 0.0143 | [16] 0.0816

O=c1c(O)c(-c2cc(O)c(O)c(O)c2)oc2cc(O)cc(O)c12
inactive: [13] 0.0195 | [14] 0.156 | [19] 0.118 | [20] 0.093 | [15] 0.0517 | [16] 0.0582 | [21] 0.111 | [22] 0.0599

O=c1c(O)c(-c2ccc(O)c(O)c2)oc2cc(O)cc(O)c12
active: [23] -1.43
inactive: [17] 0.22 | [18] 0.00571 | [13] 0.112 | [14] 0.018 | [19] 0.12 | [20] 0.0619 | [15] 0.108 | [16] 0.0969 | [21] 0.176 | [22] 0.00939 | [24] 0.0272

COc1cc(O)c2c(=O)c(O)c(-c3ccc(O)c(O)c3)oc2c1
inactive: [13] -0.00867 | [14] 0.0259 | [15] 0.0453 | [16] 0.0969

N#Cc1c2c(c(Nc3ccc(O)cc3)n3c1nc1ccccc13)CCC2
inactive: [13] 0.0182 | [14] 0.0391 | [15] 0.0659 | [16] 0.0482
